Measured values taken from PubChem BioAssay AID720629 (Broad Institute, 2013).
Inconclusive results are not listed. Active and inactive are the calls of the source. No rule for the calls is given here.

Assay: SNB-75 cell apoptosis via caspase 3/7 – caspase 3/7 luminescence, several timepoints, dry powder, mechanism study for HRAS target identification, late-stage follow-up (AID 720629)
Conditions: max activity: measured here: caspase 3/7, timepoint 1, at 0.0003 µM, stronger effect = higher value unless noted

Row | SMILES | max activity | outcome
1 | C#CCCCC(=O)NCCOCCOCCOc1ccc(N(C(=O)CCl)C(C(=O)NCCc2ccccc2)c2cccs2)cc1Cl (centres undefined) | -28.3% | inactive
2 | CCC(=O)N(c1ccc(OC)c(Cl)c1)C(C(=O)NCCc1ccccc1)c1cccs1 (centres undefined) | -24.1% [measured here: caspase 3/7, timepoint 1, at 0.0001 µM, stronger effect = higher value] | inactive
